# Source: the supplement of paper PMC10498489
# Screen size: about 2,300 compounds; about 330 (14%) showed activity.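 The calls were made as follows: active = median modified Z-score above 1.96; inactive = 1.96 or below.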 Not all results are given here.
# Tested on: HepG2 Srxn1-GFP reporter cells (+30 nM CDDO-Me)
# Assay: Srxn1-GFP intensity median modified Z-score relative to plate median; higher = stronger NRF2 / oxidative stress reporter activation, active = hit call of the paper
# Conditions: 10 µM; exposure time: 24h
# Method in brief: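 Values give the median, over replicates, of the modified Z-score of GFP intensity on each plate. HepG2 Srxn1-GFP BAC reporter cells were co-treated for 24 h with an NRF2 activator at 30 nM and compound at 10 μM (≤0.1% DMSO) in three replicate plates, then analysed per cell for cytoplasmic GFP on confocal images with at least 100 cells. Scaling used 1.4826 × median absolute deviation.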
row,SMILES,Srxn1-GFP intensity median modified Z-score
1,O=C(C=Cc1ccc(O)cc1)c1ccc(O)cc1O [euspeclibcmpd1984],13.1 (active)
2,OC[C@H]1O[C@@H](O[C@H]2[C@H](O)[C@@H](O)[C@@H](O)O[C@@H]2CO)[C@H](O)[C@@H](O)[C@@H]1O [euspeclibcmpd2099],-0.374 (inactive)
3,O=c1cc(-c2cc(O)c(O)c(O)c2)oc2cc(O)cc(O)c12 [euspeclibcmpd1548],-0.459 (inactive)
4,Nc1ccc2cc3ccc(N)cc3nc2c1 [euspeclibcmpd1172],35.6 (active)
5,Cc1ccc(-n2c(C)cc(C(=O)COC(=O)C3CC4C=CC3C4)c2C)cc1C (stereo not given),0.589 (inactive)
6,COC(=O)N=c1[nH]c2ccc(C(=O)c3ccccc3)cc2[nH]1 [euspeclibcmpd378],19.3 (active)
7,O=C(O)CCCCCCCC(O)C(O)CCCCCCO (stereo not given) [euspeclibcmpd1577],-0.245 (inactive)
8,COc1cnc(=NS(=O)(=O)c2ccc(N)cc2)[nH]c1 [euspeclibcmpd408],-0.161 (inactive)
9,C[C@H]1c2cccc(O)c2C(=O)C2C(=O)[C@]3(O)C(=O)C(C(N)=O)C(=O)C(N(C)C)[C@@H]3[C@@H](O)[C@@H]21 (stereo not given in full) [euspeclibcmpd105],-1.04 (inactive)
10,C=C(NC(=O)C(C)=NC(=O)c1csc(C2=NC3c4csc(n4)C4NC(=O)c5csc(n5)C(C(C)(O)C(C)O)NC(=O)C5CSC(=N5)C(=CC)NC(=O)C(C(C)O)NC(=O)c5csc(n5)C3(CC2)NC(=O)C(C)NC(=O)/C(C)=N/C(=O)C(C)NC(=O)C(C(C)CC)NC2C=Cc3c(C(C)O)cc(nc3C2O)C(=O)OC4C)n1)C(N)=O (stereo not given) [euspeclibcmpd703],19.1 (active)
11,CC(=O)N=c1[nH]cc([N+](=O)[O-])s1 [euspeclibcmpd793],0.152 (inactive)
12,CC1(C)C2CC[C@@]3(C)C4=C(CC(=O)C3[C@@]2(C)CC[C@@H]1O[C@@H]1OC(C(=O)O)[C@@H](O[C@@H]2OC(C(=O)O)[C@@H](O)[C@H](O)[C@H]2O)[C@H](O)[C@H]1O)C1C[C@@](C)(C(=O)O)CC[C@]1(C)CC4 (stereo not given in full) [euspeclibcmpd1807],-0.547 (inactive)
13,CC(O)CN(CCN(CC(C)O)CC(C)O)CC(C)O (stereo not given) [euspeclibcmpd990],-0.227 (inactive)
14,C/C1=C/CC(C)(C)/C=C/C/C(C)=C/CC1 [euspeclibcmpd1338],0.112 (inactive)
15,CC(C)=CCCC1(C)C=Cc2c(O)c3c(c(CC=C(C)C)c2O1)OC12C(=CC4CC1C(C)(C)OC2(C=CC(C)C(=O)O)C4=O)C3=O (stereo not given) [euspeclibcmpd1425],127 (active)
16,COc1ccccc1O [euspeclibcmpd1265],-0.0107 (inactive)
17,C#CCCCCCCCCCCCc1ccco1 [euspeclibcmpd2261],-0.224 (inactive)
18,C[C@](N)(Cc1ccc(O)c(O)c1)C(=O)O [euspeclibcmpd194],-0.447 (inactive)
19,CC(=O)/N=c1\sc(S(N)(=O)=O)nn1C [euspeclibcmpd555],0.456 (inactive)
20,CC(O)CN1CCN(CC(=O)O)CCN(CC(=O)O)CCN(CC(=O)O)CC1 (stereo not given) [euspeclibcmpd2179],-0.14 (inactive)

row,SMILES,Srxn1-GFP intensity median modified Z-score
1,N=c1[nH]cnc2c1ncn2C1C[C@H](O)[C@@H](CO)O1 (stereo not given in full) [euspeclibcmpd2091],-0.0836 (inactive)
2,C#C[C@]1(O)CCC2C3CCc4cc(O)ccc4C3CC[C@@]21C (stereo not given in full) [euspeclibcmpd121],0.17 (inactive)
3,O=C(O)/C=C/C(=O)O [euspeclibcmpd2444],-0.338 (inactive)
4,COc1cc(O)cc(OC)c1OC [euspeclibcmpd1601],-0.369 (inactive)
5,C1CCN2C[C@@H]3C[C@H](CN4CCCC[C@@H]34)[C@H]2C1 [euspeclibcmpd2370],-0.181 (inactive)
6,O=C(O)CCC(=O)OC[C@@H](NC(=O)C(Cl)Cl)[C@H](O)c1ccc([N+](=O)[O-])cc1 [euspeclibcmpd2230],-0.0902 (inactive)
7,COC1=CC(=O)C(=O)C=C1C=CCc1ccccc1 [euspeclibcmpd1419],9.05 (active)
8,CN1CCC(c2c3ccccc3cc(=O)c3sccc23)CC1 [euspeclibcmpd331],0.863 (inactive)
9,O=C(OCC(O)CO)c1ccccc1N=c1cc[nH]c2cc(Cl)ccc12 (stereo not given) [euspeclibcmpd1054],4.38 (active)
10,CC(C)COCC(CN(Cc1ccccc1)c1ccccc1)N1CCCC1 (stereo not given) [euspeclibcmpd972],-0.387 (inactive)
11,C[C@]12CCC(=O)CC1=CCC1C2[C@@H](O)C[C@@]2(C)C1CC[C@]2(O)C(=O)COC(=O)CCC(=O)O (stereo not given in full) [euspeclibcmpd152],-0.766 (inactive)
12,Cc1nc2ccccn2c(=O)c1CCN1CCC(C(=O)c2ccc(F)cc2)CC1 [euspeclibcmpd878],-0.586 (inactive)
13,O[C@@H]1[C@@H](O)[C@@H](O)OC[C@H]1O,0.871 (inactive)
14,COc1ccc2c(C)cc(=O)oc2c1 [euspeclibcmpd1528],-0.287 (inactive)
15,Cc1c2oc3c(C)ccc(C(=O)OC(C)C4NC(=O)C(C(C)C)N(C)C(=O)CN(C)C(=O)C5CCCN5C(=O)C(C(C)C)NC4=O)c3[nH]c-2c(C(=O)OC(C)C2NC(=O)C(C(C)C)N(C)C(=O)CN(C)C(=O)C3CCCN3C(=O)C(C(C)C)NC2=O)c(=N)c1=O (stereo not given) [euspeclibcmpd955],-2.39 (inactive)
16,O=C(CCc1ccccc1)NCCO,1.29 (inactive)
17,C[C@@H](COc1ccccc1)N[C@H](C)[C@H](O)c1ccc(O)cc1 [euspeclibcmpd167],4.4 (active)
18,O=c1cc(-c2ccccc2)oc2cc(O)ccc12 [euspeclibcmpd1489],-0.269 (inactive)
19,CC(=O)OCC[N+](C)(C)C [euspeclibcmpd13],-0.276 (inactive)
20,CCOC(=O)c1c(NC(=O)COC(=O)C(C)NC(N)=O)sc(C(C)=O)c1C (stereo not given),1.26 (inactive)
